Assay results as given in PubChem BioAssay (NCI).
This is part of a sample that, as a whole, favours compounds with a hit. Of some 83,000 tested, about 20% had one in any assay.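 Percent growth is the endpoint: 0 to 100 indicates growth inhibition (40 means 60% inhibition), 0 means no net growth, and negative values indicate cell death.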 A number with no mark means an inactive call. The source made the active and inactive calls. How the source made its calls: active means growth percent below 10; inactive means the rest.

Experiments:
Experiment in all cases: NCI-60 one-dose screen, 48 h (100 = growth as untreated, 0 = no growth, -100 = all killed)
Conditions in all cases: 10 µM unless noted
HCT-15 colon = system: HCT-15 colon
HT29 colon = system: HT29 colon
SNB-75 CNS = system: SNB-75 CNS
SNB-19 CNS = system: SNB-19 CNS
U251 CNS = system: U251 CNS
PC-3 prostate = system: PC-3 prostate
SK-MEL-5 melanoma = system: SK-MEL-5 melanoma
UACC-62 melanoma = system: UACC-62 melanoma
SK-MEL-28 melanoma = system: SK-MEL-28 melanoma
SK-MEL-2 melanoma = system: SK-MEL-2 melanoma
EKVX NSCLC = system: EKVX NSCLC
SN12C renal = system: SN12C renal
UO-31 renal = system: UO-31 renal
TK-10 renal = system: TK-10 renal
ACHN renal = system: ACHN renal
CAKI-1 renal = system: CAKI-1 renal
A498 renal = system: A498 renal
CCRF-CEM leukemia = system: CCRF-CEM leukemia
MOLT-4 leukemia = system: MOLT-4 leukemia

Compound: c1cc(N2CCCC2)c2nc(-c3[nH]ncc3Nc3ncnc4[nH]ccc34)[nH]c2c1
- growth (HCT-15 colon): -26.4% (active)
- growth (HT29 colon): 1.13% (active)
- growth (SNB-75 CNS): -59.6% (active)
- growth (SNB-19 CNS): -13.1% (active)
- growth (U251 CNS): 3% (active)
- growth (PC-3 prostate): 3.86% (active)
- growth (SK-MEL-5 melanoma): -89.3% (active)
- growth (UACC-62 melanoma): -78.5% (active)
- growth (SK-MEL-28 melanoma): -53.3% (active)
- growth (SK-MEL-2 melanoma): -42.1% (active)
- growth (EKVX NSCLC): -31% (active)
- growth (SN12C renal): -13.7% (active)
- growth (UO-31 renal): -20.3% (active)
- growth (TK-10 renal): -26.4% (active)
- growth (ACHN renal): -14.6% (active)
- growth (CAKI-1 renal): -33.2% (active)
- growth (A498 renal): -79.5% (active)
- growth (CCRF-CEM leukemia): 1.97% (active)
- growth (MOLT-4 leukemia): 1.93% (active)

Compound: CN(C)c1ccc(N)c2ccccc12
- growth (HCT-15 colon): -82.9% (active)
- growth (HT29 colon): 70.5%
- growth (SNB-75 CNS): 101%
- growth (SNB-19 CNS): 66.7%
- growth (U251 CNS): 64.3%
- growth (PC-3 prostate): 32.1%
- growth (SK-MEL-5 melanoma): -99.4% (active)
- growth (UACC-62 melanoma): -6.64% (active)
- growth (SK-MEL-28 melanoma): 56.6%
- growth (SK-MEL-2 melanoma): 89.6%
- growth (EKVX NSCLC): 49.2%
- growth (SN12C renal): -62.2% (active)
- growth (UO-31 renal): 52.7%
- growth (TK-10 renal): 128%
- growth (ACHN renal): 67.2%
- growth (CAKI-1 renal): 69.4%
- growth (A498 renal): 183%
- growth (CCRF-CEM leukemia): 41.8%
- growth (MOLT-4 leukemia): 40.7%

Compound: Nc1c2c(nc3ccc(Br)cc13)CC(c1ccccc1)CC2=O (configuration not stated)
- growth (HCT-15 colon): 21.9%
- growth (HT29 colon): 15.7%
- growth (SNB-75 CNS): -1.66% (active)
- growth (SNB-19 CNS): 37%
- growth (U251 CNS): 41.8%
- growth (PC-3 prostate): 40.4%
- growth (SK-MEL-5 melanoma): 20.1%
- growth (UACC-62 melanoma): 38.1%
- growth (SK-MEL-28 melanoma): 55.5%
- growth (SK-MEL-2 melanoma): 59.2%
- growth (EKVX NSCLC): 27.2%
- growth (SN12C renal): 51.3%
- growth (UO-31 renal): 53.1%
- growth (TK-10 renal): 85.7%
- growth (ACHN renal): 57.7%
- growth (CAKI-1 renal): 47.2%
- growth (A498 renal): 1.16% (active)
- growth (CCRF-CEM leukemia): 19.7%
- growth (MOLT-4 leukemia): 29.3%

Compound: C[C@H]1[C@H]2C3=CC[C@@H]4[C@@]5(C)C/C(=C/c6ccco6)C(=O)C(C)(C)[C@@H]5CC[C@@]4(C)[C@]3(C)CC[C@@]2(C(=O)N2CCOCC2)CC[C@@H]1C
- growth (HCT-15 colon): 40.2%
- growth (HT29 colon): 28.9%
- growth (SNB-75 CNS): 99.4%
- growth (SNB-19 CNS): 71.3%
- growth (U251 CNS): 49.1%
- growth (PC-3 prostate): 39.1%
- growth (SK-MEL-5 melanoma): 72.1%
- growth (UACC-62 melanoma): 60.5%
- growth (SK-MEL-28 melanoma): 69.7%
- growth (SK-MEL-2 melanoma): 106%
- growth (EKVX NSCLC): 88.4%
- growth (SN12C renal): 73.8%
- growth (UO-31 renal): 49%
- growth (TK-10 renal): 99.6%
- growth (ACHN renal): 53.7%
- growth (CAKI-1 renal): 42.5%
- growth (A498 renal): 94%
- growth (CCRF-CEM leukemia): 14.2%
- growth (MOLT-4 leukemia): 6.22% (active)

Compound: N=C(N)c1ccc(-c2ccc(-c3cc(F)cc(F)c3)o2)nc1
- growth (HCT-15 colon): 77.4%
- growth (HT29 colon): 26.2%
- growth (SNB-75 CNS): 72.1%
- growth (SNB-19 CNS): 93.2%
- growth (U251 CNS): 85.9%
- growth (PC-3 prostate): 82.4%
- growth (SK-MEL-5 melanoma): 88.7%
- growth (UACC-62 melanoma): 96.3%
- growth (SK-MEL-28 melanoma): 98.7%
- growth (SK-MEL-2 melanoma): 106%
- growth (EKVX NSCLC): 90.4%
- growth (SN12C renal): 86.9%
- growth (UO-31 renal): 69.8%
- growth (TK-10 renal): 124%
- growth (ACHN renal): 90%
- growth (CAKI-1 renal): 78.5%
- growth (A498 renal): 90.3%
- growth (CCRF-CEM leukemia): -35.6% (active)
- growth (MOLT-4 leukemia): 73.8%

Compound: N#CC1=C(N)Oc2c(c(N)nn2-c2ccccc2)C1c1ccc(Cl)cc1Cl (configuration not stated)
- growth (HCT-15 colon): 100%
- growth (HT29 colon): 115%
- growth (SNB-75 CNS): 73.2%
- growth (SNB-19 CNS): 95.2%
- growth (U251 CNS): 91.6%
- growth (PC-3 prostate): 94.5%
- growth (SK-MEL-5 melanoma): 101%
- growth (UACC-62 melanoma): 88.7%
- growth (SK-MEL-28 melanoma): 104%
- growth (SK-MEL-2 melanoma): 101%
- growth (EKVX NSCLC): 91.2%
- growth (SN12C renal): 99.5%
- growth (UO-31 renal): 73.8%
- growth (TK-10 renal): 123%
- growth (ACHN renal): 99%
- growth (CAKI-1 renal): 90.1%
- growth (A498 renal): 90.7%
- growth (CCRF-CEM leukemia): 95.6%
- growth (MOLT-4 leukemia): 88.3%

Compound: CC(=O)n1c(/C(C#N)=C/c2ccc(N(C)C)cc2)cc2ccccc21
- growth (HCT-15 colon): 23.9%
- growth (HT29 colon): 9.7% (active)
- growth (SNB-75 CNS): -6.19% (active)
- growth (SNB-19 CNS): 35.8%
- growth (U251 CNS): 36.4%
- growth (PC-3 prostate): 39.4%
- growth (SK-MEL-5 melanoma): 29.7%
- growth (UACC-62 melanoma): 26.8%
- growth (SK-MEL-28 melanoma): 60.8%
- growth (SK-MEL-2 melanoma): 47.9%
- growth (EKVX NSCLC): 36.8%
- growth (SN12C renal): 42.9%
- growth (UO-31 renal): 52.6%
- growth (TK-10 renal): 91.3%
- growth (ACHN renal): 47.5%
- growth (CAKI-1 renal): 37.7%
- growth (A498 renal): 2.85% (active)
- growth (CCRF-CEM leukemia): 21.1%
- growth (MOLT-4 leukemia): 33.1%

Compound: CCSc1ncnc2c1ncn2C1OC(CO)C(O)C1O (configuration not stated)
- growth (HCT-15 colon): 30.9%
- growth (HT29 colon): 19.1%
- growth (SNB-75 CNS): 57%
- growth (SNB-19 CNS): 34.1%
- growth (U251 CNS): 54.5%
- growth (PC-3 prostate): 16.8%
- growth (SK-MEL-5 melanoma): 32.6%
- growth (UACC-62 melanoma): 50.7%
- growth (SK-MEL-28 melanoma): 83.1%
- growth (SK-MEL-2 melanoma): 63.4%
- growth (EKVX NSCLC): 51.8%
- growth (SN12C renal): 34.4%
- growth (UO-31 renal): 24.5%
- growth (TK-10 renal): 37.6%
- growth (ACHN renal): 32.6%
- growth (CAKI-1 renal): 32.2%
- growth (A498 renal): 60.9%
- growth (CCRF-CEM leukemia): 23.4%
- growth (MOLT-4 leukemia): 21.4%
